This note sets out measurements from PubChem BioAssay (NCATS).

The nature of experiment [1]: Quantitative High-Throughput drug screen in 47 multiple myeloma cell lines against the NCATS MIPE library collection: MM1S_ATCC cell viability assay (AID 1918980). Note: nearly all actives have a fitted effect of over 45% in size. The essentials: (§1)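 Viability after 48 h drug exposure was measured as ATP-dependent luminescence. Cells, 500 per well, sat at 37 °C under 5% CO2; DMSO wells set 100%, media-only wells 0%.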
A short description of experiment [2]: Quantitative High-Throughput drug screen in 47 multiple myeloma cell lines against the NCATS MIPE library collection: MM1R_ATCC cell viability assay (AID 1918981). Note: nearly all actives have a fitted effect of over 35% in size. The essentials:
as §1

Experiment [3] can be described thus: Quantitative High-Throughput drug screen in 47 multiple myeloma cell lines against the NCATS MIPE library collection: KMS28PE_JCRB cell viability assay (AID 1918983). Note: nearly all actives have a fitted effect of over 35% in size. The essentials: as §1
Experiment [4] in a line: Quantitative High-Throughput drug screen in 47 multiple myeloma cell lines against the NCATS MIPE library collection: L363_DSMZ cell viability assay (AID 1918984). Note: nearly all actives have a fitted effect of over 40% in size. The method, boiled down:
as §1

A short description of experiment [5]: Quantitative High-Throughput drug screen in 47 multiple myeloma cell lines against the NCATS MIPE library collection: KMS34_JCRB cell viability assay (AID 1918985). Note: nearly all actives have a fitted effect of over 40% in size. The method, boiled down:
as §1

The nature of experiment [6]: Quantitative High-Throughput drug screen in 47 multiple myeloma cell lines against the NCATS MIPE library collection: OCIMY5_PLB cell viability assay (AID 1918988). Note: nearly all actives have a fitted effect of over 65% in size. The method, boiled down:
as §1

Experiment [7] in a line: Quantitative High-Throughput drug screen in 47 multiple myeloma cell lines against the NCATS MIPE library collection: OPM1_PLB cell viability assay (AID 1918989). Note: nearly all actives have a fitted effect of over 40% in size. The essentials: as §1
A short description of experiment [8]: Quantitative High-Throughput drug screen in 47 multiple myeloma cell lines against the NCATS MIPE library collection: SKMM1_PLB cell viability assay (AID 1919863). Note: nearly all actives have a fitted effect of over 35% in size. The following applies: SKMM1 myeloma viability, CellTiter-Glo ATP, 48 h; viability: stronger effect = lower value. The essentials: as §1
For orientation: ATP-based viability assays read luminescence as a measure of living cells.

The nature of experiment [9]: Quantitative High-Throughput drug screen in 47 multiple myeloma cell lines against the NCATS MIPE library collection: LP1_DSMZ cell viability assay (AID 1918982). Note: nearly all actives have a fitted effect of over 35% in size. The method, boiled down: as §1
Experiment [10] in a line: Quantitative High-Throughput drug screen in 47 multiple myeloma cell lines against the NCATS MIPE library collection: OCIMY7_PLB cell viability assay (AID 1918987). Note: nearly all actives have a fitted effect of over 65% in size. The note with it: OCI-MY7 myeloma viability, CellTiter-Glo ATP, 48 h; viability (% of DMSO): at 45.8 µM (top of the series). The method, boiled down: as §1

Inconclusive results are not listed. A number with no mark means an inactive call. The source made the active and inactive calls. Calls come from the whole dose curve; as a rule, active = well fitted cell-killing curve with a large enough effect; inconclusive = small, poorly fitted or top-dose-only effect, or effect the other way; inactive = no such curve, though single readings can be large or run the other way.
Potency is the fitted concentration of half-maximal effect.

In the case of `O=C(CCCCCCC(=O)Nc1cccnc1)NO`, the Potency in experiment [1] is 3.32 µM (active); in experiment [2], 2.64 µM (active); in [3], 4.18 µM (active); in experiment [4] it was 5.9 µM (active); in [5], 3.72 µM (active); in [6], 3.32 µM (active). The Potency in [7] is 4.18 µM (active); in experiment [8], 5.9 µM (active).

Usually viability stands for a read-out of living cells in per cent, often relative to untreated cells. Consider `COc1ccnc2[nH]cc(C(=O)C(=O)N3CCN(C(=O)c4ccccc4)C[C@@H]3C)c12`, for which the Potency result in [1], in [2], in [9] and in experiment [7] was “inactive” each time. Moreover, the viability in [8] was 120%.

On to `CC(C)NC[C@@H](C(=O)N1CCN(c2ncnc3c2[C@H](C)C[C@H]3O)CC1)c1ccc(Cl)cc1`, for which the Potency is 0.0469 µM (active) in experiment [1]; 0.105 µM (active) in experiment [2]; 1.48 µM (active) in experiment [3]; 0.0372 µM (active) in [4]; 14.8 µM (active) in [5]; 0.372 µM (active) in experiment [7]. For the same molecule, in experiment [8], the Potency is 10.5 µM (active).

For `CC(C)(C)c1nc2c3cc[nH]c(=O)c3c3cc(F)ccc3c2[nH]1`, the Potency in [1] is 14.8 µM (active); in experiment [2], 2.64 µM (active); in experiment [3], 6.62 µM (active); in experiment [5], 1.66 µM (active); in [10] it was 0.332 µM (active); in experiment [6], 1.87 µM (active). For the same molecule, the Potency in experiment [7] is 0.743 µM (active); in [8] it was 0.935 µM (active).

With `CN1CCc2c(c3ccccc3n2Cc2ccc(C(=O)NO)cc2)C1`, the Potency in [1] is 16.6 µM (active); in [2] it was 16.6 µM (active); in experiment [3] it was 18.7 µM (active); in [5], 16.6 µM (active); in [10], 9.35 µM (active); in experiment [7] it was 16.6 µM (active).

In the case of `CNC(=O)Nc1ccc(-c2nc(N3CC4CCC(C3)O4)c3cnn(C4CCC5(CC4)OCCO5)c3n2)cc1`, the Potency in experiment [1] was 0.0148 µM (active); in [2], 0.0418 µM (active); in experiment [3] it was 0.0037 µM (active); in experiment [5] it was 0.0187 µM (active); in [10], 3.72 µM (active); in [7], 0.0118 µM (active). For the same molecule, the Potency in [8] was 0.0166 µM (active).

With `O=C(Nc1cc2cc[nH]c2cn1)c1ccccc1`, the Potency in experiment [1] was 14.8 µM (active); in experiment [2], 7.43 µM (active); in experiment [3], 11.8 µM (active); in experiment [4], 6.62 µM (active); in experiment [6], 5.26 µM (active); in [8], 11.8 µM (active).

As to `CC(=O)N1CCN(c2ccc(OCc3nn(C)c(C)c3-c3cccc4c(CCCOc5cccc6ccccc56)c(C(=O)O)n(Cc5cccnc5)c34)cc2)CC1`, the Potency in [1] is 0.0372 µM (active); in experiment [2], 1.05 µM (active); in [3] it was 16.6 µM (active); in experiment [4], 1.18 µM (active); in experiment [5], 18.7 µM (active); in experiment [10], 0.001 µM (active). Besides, the Potency in [6] is 0.118 µM (active); in [8], 20.9 µM (active).

Consider `CNC(=O)c1ccc(Nc2cc(Nc3ccccc3S(=O)(=O)C(C)C)c3cc[nH]c3n2)nc1`, for which the Potency in experiment [1] was 13.2 µM (active); in experiment [2], 6.62 µM (active); in experiment [3], 9.35 µM (active); in experiment [4] it was 2.35 µM (active); in experiment [10], 0.833 µM (active); in experiment [6] it was 4.69 µM (active). Also, the Potency in experiment [7] is 1.66 µM (active); in experiment [8] it was 18.7 µM (active).

In the case of `COc1cc(C[C@@H](CO)[C@H](CO)Cc2ccc(O)c(OC)c2)ccc1O`, the Potency in [1] is 0.372 µM (active); in experiment [2], 1.32 µM (active); in [4] it was 5.9 µM (active); in [10], 1.05 µM (active); in experiment [6], 0.332 µM (active); in experiment [7], 0.935 µM (active). Besides, the Potency result in [3] and in experiment [5] was “inactive” each time. Further, the viability in experiment [8] is 127%.

With `CCN(CC)CCCCNc1ncc2c(n1)N(C)C(=O)N(c1c(Cl)c(OC)cc(OC)c1Cl)C2`, the Potency in experiment [1] is 4.69 µM (active); in [2] it was 16.6 µM (active); in experiment [3], 10.5 µM (active); in [6], 14.8 µM (active); in experiment [7] it was 0.833 µM (active); in experiment [8] it was 14.8 µM (active). The Potency result in [4] was “inactive”.

Take `COc1ccc([C@@H]2CNC(=O)C2)cc1OC1CCCC1`: the Potency was 0.743 µM (active) in experiment [1] and 8.33 µM (active) in experiment [7]. The Potency result in experiment [2] and in experiment [9] was “inactive” in each case.

`COc1cc(CCc2cc(NC(=O)c3ccc(N4C[C@@H](C)N[C@@H](C)C4)cc3)n[nH]2)cc(OC)c1`: the Potency in [1] was 20.9 µM (active); in experiment [2], 26.4 µM (active); in experiment [3] it was 13.2 µM (active); in experiment [5] it was 16.6 µM (active); in experiment [10] it was 18.7 µM (active); in [6] it was 16.6 µM (active).

In the case of `C=C1C(=CC=C2CCC[C@]3(C)[C@@H]([C@H](C)CCCC(C)(C)O)CC[C@@H]23)C[C@@H](O)C[C@@H]1O`, the Potency in experiment [1] was 1.48 µM (active); in experiment [2], 18.7 µM (active); in [9], 20.9 µM (active); in experiment [10], 6.62 µM (active); in experiment [6], 3.32 µM (active); in [7] it was 5.26 µM (active).

Take `O=S(=O)(O)CCSSCCS(=O)(=O)O`: the Potency in experiment [1] is 18.7 µM (active). Besides, the Potency entry in experiment [2], in [9], in experiment [6] and in experiment [7] was “inactive” each time.

On to `CC(C)Oc1ccc(C(=O)N[C@H](CNC(=O)CN(C)C)Cc2ccc(-c3cn4cccc([C@H](C)O)c4n3)cc2)cc1Cl`, for which the Potency is 6.62 µM (active) in [1]; 0.59 µM (active) in [2]; 0.59 µM (active) in experiment [3]; 0.0833 µM (active) in experiment [4]; 0.332 µM (active) in experiment [10]; 0.418 µM (active) in experiment [6]. Besides, in experiment [8], the Potency is 0.296 µM (active).
